Results published in PubChem BioAssay AID1159580 (chemical genetic matrix, 2015).
Hit rate of the full screen: of about 5,500 compounds, about 2,000 (36%) were called active. Roughly 18% stayed inconclusive and do not appear here. Cut-off read from the data, not from the text of the source: active = normalized growth mostly below about 0.91 (no sharp cut-off); inconclusive = no clear call, values can overlap the other calls; inactive = mostly above about 0.92. This is one part of the list.

Test: chemical genetic growth profiling, strain panel (AID 1159580);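 note: tested at 20 µM; growth read once vehicle control cultures reached saturation at 30 °C; 1 = growth at the plate median or of vehicle wells; lower values mean less growth of the strain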
Settings: S. cerevisiae deletion strains, growth OD
[1] = locus YAR019C, strain CDC15, hits give low values
[2] = locus YBL105C, strain PKC1, hits give low values
[3] = locus YBR135W, strain CKS1, hits give low values
[4] = locus YBR136W, strain MEC1, hits give low values
[5] = locus YBR160W, strain CDC28, hits give low values
[6] = locus YDL017W, strain CDC7, hits give low values
[7] = locus YDL028C, strain MPS1, hits give low values
[8] = locus YDL101C, strain DUN1, hits give low values
[9] = locus YDL108W, strain KIN28, hits give low values
[10] = locus YDL132W, strain cdc53, hits give low values
[11] = locus YDL214C, strain PRR2, hits give low values
[12] = locus YDR052C, strain DBF4, hits give low values
[13] = locus YDR054C, strain cdc34, hits give low values
[14] = locus YDR226W, strain ADK1, hits give low values
[15] = locus YDR477W, strain SNF1, hits give low values
[16] = locus YER123W, strain YCK3, hits give low values
[17] = locus YER133W, strain GLC7, hits give low values
[18] = locus YFL009W, strain cdc4, hits give low values
[19] = locus YFL029C, strain CAK1, hits give low values
[20] = locus YFR003C, strain YPI1, hits give low values
[21] = locus YFR019W, strain FAB1, hits give low values
[22] = locus YFR028C, strain CDC14, hits give low values
[23] = locus YGR040W, strain KSS1, hits give low values
[24] = locus YGR052W, strain FMP48, hits give low values
[25] = locus YGR092W, strain DBF2, hits give low values
[26] = locus YHR030C, strain SLT2, hits give low values
[27] = locus YHR079C, strain IRE1, hits give low values
[28] = locus YHR082C, strain KSP1, hits give low values
[29] = locus YHR205W, strain SCH9, hits give low values
[30] = locus YIL147C, strain SLN1, hits give low values
[31] = locus YJL095W, strain BCK1, hits give low values
[32] = locus YJL128C, strain PBS2, hits give low values
[33] = locus YJL157C, strain FAR1, hits give low values
[34] = locus YJR016C, strain ILV3, hits give low values
[35] = locus YJR066W, strain TOR1 (second series), hits give low values
[36] = locus YJR066W, strain TOR1, hits give low values
[37] = locus YKL048C, strain ELM1, hits give low values
[38] = locus YKL067W, strain YNK1, hits give low values
[39] = locus YKL101W, strain HSL1, hits give low values
[40] = locus YKL193C, strain SDS22, hits give low values
[41] = locus YKL203C, strain TOR2, hits give low values
[42] = locus YLR113W, strain HOG1, hits give low values
[43] = locus YLR133W, strain CKI1, hits give low values
[44] = locus YLR403W, strain SFP1, hits give low values
[45] = locus YML070W, strain DAK1, hits give low values
[46] = locus YMR001C, strain CDC5, hits give low values
[47] = locus YMR205C, strain PFK2 (second series), hits give low values
[48] = locus YMR277W, strain FCP1, hits give low values
[49] = locus YNL006W, strain LST8, hits give low values
[50] = locus YNL020C, strain ARK1, hits give low values
[51] = locus YNL161W, strain CBK1, hits give low values
[52] = locus YNL183C, strain NPR1, hits give low values
[53] = locus YNL207W, strain RIO2, hits give low values
[54] = locus YNL222W, strain SSU72, hits give low values
[55] = locus YNL307C, strain MCK1 (second series), hits give low values
[56] = locus YOL078W, strain AVO1, hits give low values
[57] = locus YOL136C, strain PFK27, hits give low values
[58] = locus YOR061W, strain CKA2, hits give low values
[59] = locus YOR119C, strain RIO1, hits give low values
[60] = locus YOR231W, strain MKK1, hits give low values
[61] = locus YOR329C, strain SCD5, hits give low values
[62] = locus YPL031C, strain PHO85, hits give low values
[63] = locus YPL153C, strain RAD53, hits give low values
[64] = locus YPL204W, strain HRR25, hits give low values
[65] = locus YPL209C, strain IPL1, hits give low values
[66] = locus YPL256C, strain CLN2, hits give low values
[67] = locus YPR025C, strain CCL1, hits give low values
[68] = locus YPR106W, strain ISR1, hits give low values
[69] = locus YPR111W, strain DBF20, hits give low values
[70] = strain NNK1, hits give low values
[71] = strain TSCII, hits give low values

Measured: normalized growth

CSC(=N)N
inactive: locus YAL040C, strain CLN3, hits give low values 0.992 | locus YCL061C, strain MRC1 (second series), hits give low values 1.01 | locus YDR150W, strain NUM1, hits give low values 1.01 | locus YDR363W, strain ESC2, hits give low values 1.02 | locus YER002W, strain NOP16, hits give low values 0.984 | locus YGR078C, strain PAC10, hits give low values 1.01 | locus YMR307W, strain GAS1, hits give low values 1.01 | locus YNL153C, strain GIM3, hits give low values 1.01 | locus YNL175C, strain NOP13, hits give low values 1.01 | locus YNL197C, strain WHI3, hits give low values 1 | locus YNL224C, strain SQS1, hits give low values 1 | locus YOR083W, strain WHI5 (second series), hits give low values 1.01 | locus YPL241C, strain CIN2, hits give low values 1.01

C/C(=N/NC(N)=S)c1ccc(Oc2c(Cl)cncc2Cl)cc1
inactive: [1] 0.997 | [2] 0.993 | [3] 0.983 | [4] 0.986 | [5] 0.989 | [6] 0.987 | [7] 0.992 | [8] 0.988 | [9] 0.987 | [10] 0.994 | [11] 1.01 | [12] 0.989 | [13] 0.978 | [14] 0.988 | [15] 0.999 | [16] 0.989 | [17] 0.969 | [18] 0.983 | [19] 1 | [20] 0.991 | [21] 0.99 | [22] 0.993 | [23] 0.989 | [24] 1.06 | [25] 0.97 | [26] 1.05 | [27] 0.932 | [28] 1.24 | [29] 1.07 | [30] 0.984 | [31] 0.944 | [32] 1.02 | [33] 0.993 | [34] 0.995 | [35] 0.953 | [36] 1.2 | [37] 1.03 | [38] 1.02 | [39] 1.03 | [40] 0.991 | [41] 1.06 | [42] 1.01 | [43] 1.01 | [44] 0.97 | [45] 1.01 | [46] 0.989 | [47] 1.03 | [48] 0.997 | [49] 0.993 | [50] 1.01 | [51] 1 | [52] 0.996 | [53] 0.995 | [54] 0.998 | [55] 1 | [56] 0.998 | [57] 1.02 | [58] 0.994 | [59] 1.02 | [60] 0.973 | [61] 0.991 | [62] 0.983 | [63] 0.953 | [64] 0.972 | [65] 0.998 | [66] 0.99 | [67] 0.988 | [68] 1 | [69] 1.02 | [70] 1.03 | [71] 0.994

COc1ccc(NC(=O)O/N=C(/N)c2ccc(Oc3c(Cl)cncc3Cl)cc2)cc1
inactive: [1] 0.966 | [2] 0.974 | [3] 0.975 | [4] 0.982 | [5] 0.976 | [6] 0.98 | [7] 0.987 | [8] 0.969 | [9] 0.99 | [10] 0.966 | [11] 0.825 | [12] 0.986 | [13] 0.959 | [14] 0.965 | [15] 0.758 | [17] 0.751 | [18] 0.963 | [19] 0.971 | [20] 0.972 | [22] 0.963 | [23] 0.751 | [24] 0.694 | [25] 0.706 | [27] 0.618 | [28] 0.805 | [29] 0.743 | [30] 0.963 | [31] 0.578 | [32] 0.971 | [33] 0.805 | [34] 0.975 | [36] 0.69 | [37] 0.95 | [38] 0.866 | [39] 0.881 | [40] 0.97 | [41] 0.806 | [43] 0.825 | [44] 0.756 | [45] 0.804 | [46] 0.958 | [47] 0.898 | [48] 0.977 | [49] 0.981 | [50] 0.856 | [51] 0.962 | [52] 0.593 | [53] 0.957 | [54] 0.965 | [55] 0.745 | [56] 0.973 | [57] 0.793 | [58] 0.87 | [59] 0.781 | [60] 0.661 | [61] 0.971 | [62] 0.726 | [63] 0.728 | [64] 0.676 | [65] 0.963 | [67] 0.965 | [68] 0.98 | [69] 1 | [70] 1 | [71] 0.975
active: [16] 0.575 | [21] 0.527 | [26] 0.71 | [35] 0.572 | [42] 0.604 | [66] 0.676
